# Compounds with a hit are over-represented: about 19% of the library has one in this group of screens.
# TDP1 inh – blocks human tyrosyl-DNA phosphodiesterase 1; 350,000 compounds, 0.28% hits; AID 485290; Q9NUW8; recombinant TDP1, AlphaScreen DNA substrate cleavage; Potency, µM (doses to about 130 µM), most hits filed as inhibitors; note: nearly all actives have a fitted effect of over 40% in size
# Target sequence (Q9NUW8 whole entry, looked up): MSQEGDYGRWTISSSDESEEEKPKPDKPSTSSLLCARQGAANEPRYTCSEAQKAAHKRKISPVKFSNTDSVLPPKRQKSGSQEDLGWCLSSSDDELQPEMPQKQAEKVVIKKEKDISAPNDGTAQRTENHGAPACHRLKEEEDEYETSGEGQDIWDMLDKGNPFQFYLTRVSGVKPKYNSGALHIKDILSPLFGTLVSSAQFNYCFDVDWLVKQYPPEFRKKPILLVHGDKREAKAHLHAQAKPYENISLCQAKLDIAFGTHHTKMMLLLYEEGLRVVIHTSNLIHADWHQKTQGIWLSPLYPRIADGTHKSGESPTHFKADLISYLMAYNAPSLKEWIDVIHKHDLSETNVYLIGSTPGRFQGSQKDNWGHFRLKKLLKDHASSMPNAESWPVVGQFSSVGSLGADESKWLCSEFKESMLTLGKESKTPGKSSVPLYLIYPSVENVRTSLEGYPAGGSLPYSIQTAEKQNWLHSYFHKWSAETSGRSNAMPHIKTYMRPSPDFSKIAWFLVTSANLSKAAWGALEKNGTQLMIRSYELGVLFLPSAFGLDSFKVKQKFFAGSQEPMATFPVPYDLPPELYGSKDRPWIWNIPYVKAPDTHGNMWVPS
#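 E. coli-derived human Tdp1, 1 nM final. Cpd preinc 15 min RT; substrate 15 nM final, 5 min RT; AS bead mix 10 ug/ml final, 10 min RT. Signal loss = tyrosine-FITC cleavage. No-enzyme wells = max signal.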
# IL-1B inflam inh – blocks inflammasome-driven IL-1 beta release; THP-1 LPS/ATP IL-1B secretion, AlphaLISA, 16 h; hits give low values; activity change, % at 57.5 µM; 360,000 compounds, 4.7% hits; AID 743279; in the data active = activity change below about -50%; inconclusive = mostly about -30% to -49%
#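 Secreted IL-1B measured by AlphaLISA bead assay after 16 h compound exposure of THP-1 cells; compounds (final up to 57.5 uM) added 1 h before LPS (250 ng/mL) and ATP (1.25 mM) stimulation; lower signal means less secretion.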
# ELG1 repair inh – ELG1-dependent DNA repair inhibition. HEK293T ELG1-luciferase reporter, luminescence, 16 h; DNA damage induced by 5-fluorouridine. Potency, µM (series often up to 46.1 µM), usual class: inhibitors. 330,000 compounds, 2.3% hits. AID 504467; note: nearly all actives have a fitted effect of over 55% in size
#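 HEK293T cells expressing luciferase-tagged ELG1 (2,000/well) received 5-Fluorouridine plus compound or DMSO for 16 hr at 37 °C. Luciferase was read by ONE-Glo luminescence after 30 min at room temperature.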
# DT40 TDP1 no CPT – qHTS for Inhibitors of human tyrosyl-DNA phosphodiesterase 1 (TDP1): qHTS in cells in absence of CPT. DT40 Tdp1-/- hTDP1 cells, no CPT, ATP luminescence, 48 h. Potency, µM (series often up to 46.2 µM), actives largely listed as inhibitors. 420,000 compounds, 15% hits. AID 686978, 2013; note: nearly all actives have a fitted effect of over 55% in size
#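 Luminescent ATP content (CellTiter-Glo) served as the growth readout. Knockout chicken DT40 cells expressing human TDP1 were exposed to compounds without camptothecin for a minimum 48 hr at 37 °C.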
# Giardia kill – Giardia lamblia killing; Giardia lamblia trophozoite viability; activity change, % at 7.66 µM, hits read low; 340,000 compounds, 0.15% hits; AID 540267; in the data active = activity change below about -80%; inconclusive = between about -30% and that limit;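 note: parasites exposed to compound for two days anaerobically before the ATP read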
#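 Killing of trophozoites was scored by loss of ATP luminescence after a 48 hrs anaerobic exposure to compounds at 37 deg C, using 100 cells per well.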
# DT40 TDP1 CPT – DT40-hTDP1 cell growth loss with CPT | chicken DT40 Tdp1-/-;hTDP1 cells + 20 nM CPT, ATP luminescence, 48 h | AID 686979 | Potency, µM (titrated, usually from 46.2 µM), actives largely listed as inhibitors | 420,000 compounds, 12% hits; note: nearly all actives have a fitted effect of over 55% in size
#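 Chicken DT40 Tdp1-/- cells stably complemented with human TDP1 were seeded at 400 cells/well in medium containing 20 nM camptothecin, exposed to pin-transferred compounds, and grown at 37 °C for at least 48 hr. Viability was read as ATP luminescence.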
# Hits are given with their value; - = inactive; ? = inconclusive; . = no result given; [ ] = remark or other dose. Unless noted, calls come from the whole dose curve; as a rule, active = well fitted curve in the direction sought with a large enough effect; inconclusive = small, poorly fitted or top-dose-only effect, or another doubt; inactive = no such curve, though single readings can be large; an effect the other way counts as inactive or inconclusive.
SMILES,TDP1 inh,IL-1B inflam inh,ELG1 repair inh,DT40 TDP1 no CPT,Giardia kill,DT40 TDP1 CPT
CCc1ccc(Nc2nc3c(S(=O)(=O)c4ccc(C)cc4)nnn3c3ccsc23)cc1,-,.,.,3.7µM,.,3.7µM
CC(C)(O)/C=C/C(=O)[C@](C)(O)C1[C@H](O)C[C@@]2(C)C3CC=C4C(C[C@H](O)[C@@H](O)C4(C)C)[C@]3(C)C(=O)C[C@]12C (stereo not given in full),-,-87,?,0.33µM,-,0.29µM
O=C(CN1CCCCC1c1cccnc1)c1ccccc1 (stereo not given),-,.,.,-[9.04 µM],.,-[9.04 µM]
COc1cccc(-n2c(/C=C/c3cccc(C)c3)nc3ccccc3c2=O)c1,-[12.3 µM],.,.,23.1µM,.,?
O=C(C[C@@H]1C[C@@H]2c3cc(NS(=O)(=O)c4ccc(F)cc4)ccc3O[C@@H]2[C@H](CO)O1)N1CCc2ccccc2C1,.,-,.,-,.,?
CN(Cc1ccccc1)C1CCCN(C(=O)COc2ccccc2Cl)C1 (stereo not given),-,-,-,16.4µM,-,?
N#Cc1ccc(C(=O)N2CCN(c3nc4ccc(F)cc4s3)CC2)cc1,-,.,.,2.3µM,.,2.3µM
Cc1cccc(CN2C(=O)CN=C(c3ccccc3Cl)c3cc(Cl)ccc32)c1,-,.,.,23µM,.,23µM
COc1ccc(CN2CCN(C(=O)COc3ccccc3)CC2)c(OC)c1,.,.,.,?,.,-
CCCCn1c(N)c(C(=O)NCCN2CCOCC2)c2nc3ccccc3nc21,-,-54,5.8µM,23µM,-,15µM
CN(C)c1ccc(C=C2C=CC=C2)cc1,.,-,.,?,-,?
COc1ccccc1CN1CCN(C(=O)COc2ccc3ccccc3c2)CC1,-,-,-,-,-,?
C=C(C)[C@H]1[C@H]2OC(=O)[C@@H]1[C@]1(O)C[C@H]3O[C@]34C(=O)O[C@H]2[C@@]14C,-[21 µM],.,.,.,.,.
CC(=O)OCC1=C(C(=O)O)N2C(=O)[C@@H](N)[C@H]2SC1,.,.,.,-,.,-
C=CCc1ccc(OCCn2nnc3ccccc32)c(OC)c1,.,-,?,8.2µM,-,10µM
CCC(C)OC(=O)c1c(N)n(Cc2cccs2)c2nc3ccccc3nc12 (stereo not given),-,?,?,?,-,?
NC[C@H](CP(=O)(O)O)c1ccc(Cl)cc1,-,.,.,-,.,-
COc1ccc2c3c1O[C@H]1[C@H](O)CC[C@H]4[C@@H](C2)N(C)CC[C@@]341,.,.,.,-,.,-
CC(C)C[C@H]1CN(CCCC[C@H]2CNC(=O)C(=O)N2CCC2CCCCC2)C(=O)C(=O)N1CCC1CCCCC1,.,-,.,21µM,.,?
Nc1c(C(=O)NCCN2CCOCC2)c2nc3ccccc3nc2n1Cc1ccco1,.,-,21µM,15µM,-,?
O=c1c2ccccc2nc(/C=C/c2ccc(F)cc2)n1-c1ccccn1,-,-,-,18µM,-,?
Cc1ccc(Cn2c(SCc3ccc(C(=O)NC4CCCC4)cc3)nc3ccncc32)cc1,-,.,.,16µM,.,?
COc1ccccc1C1Nc2ccccc2-n2c(-c3ccccc3)c3c(=O)n(C)c(=O)n(C)c3c21 (stereo not given),-,.,.,6.5µM,.,-
CN(C)C(=S)SSC(=S)N(C)C,-,-,?,0.146µM,-85.4,0.146µM
O=c1[nH]c2ccccc2n1C1CCN(C(c2nnnn2-c2ccc3c(c2)OCCO3)C2CC2)CC1 (stereo not given),.,-,.,7.3µM,.,13µM
SMILES,TDP1 inh,IL-1B inflam inh,ELG1 repair inh,DT40 TDP1 no CPT,Giardia kill,DT40 TDP1 CPT
CCOC(=O)[C@]12Cc3c(cc(OC)c(OC)c3OC)[C@H]1N(C(C)C)C(=O)c1cc(OC)ccc12,.,-113.3,.,7.31µM,.,9.2µM
CCOC(=O)c1ccc(N2C(=O)c3n[nH]c(-c4cccs4)c3C2c2ccc(OC)cc2OC)cc1 (stereo not given),-,.,.,20.6µM,.,23.1µM
CN(C)C(=O)Nc1cccc(C(F)(F)F)c1,-,.,.,.,.,.
Cc1ccc(N=C(N(C)C)P(=O)(N(C)C)N(C)C)cc1,-,-,-,-,-,-
CC(C)(O)/C=C/C(=O)[C@](C)(O)C1[C@H](O)C[C@@]2(C)C3CC=C4C(C=C(O[C@@H]5O[C@H](CO)[C@@H](O)[C@H](O)[C@H]5O)C(=O)C4(C)C)[C@]3(C)C(=O)C[C@]12C (stereo not given in full),-,-,?,?,-,?
CC(C)(C)n1nnnc1C(c1cccc2ccccc12)N1CCC2(CC1)C(=O)NCN2c1ccccc1 (stereo not given),.,-,.,?,.,?
C=C1CC[C@H](O)C/C1=C/C=C1\CCC[C@]2(C)[C@@H]([C@H](C)CCCC(C)C)CC[C@@H]12,-,.,.,.,.,.
Cc1cc(C)c(N)cc1C,-,-,-,?,-,-
C=CC(=C)C,-,.,.,.,.,.
Cc1ccsc1CNCCc1ccccc1F,-,-,-,-,-,-
CC1=CC(=O)OC2CC3OC4C[C@@H](C)C5OC6CC7O[C@]8(C)C/C=C\C9OC%10CC%11OC(CC(C)CO)CC(O)[C@]%11(C)OC%10CC9OC8C[C@]7(C)O[C@]6(C)CCC5OC4C[C@]3(C)OC12 (stereo not given in full),-,-,-,20.6µM,-,18.4µM
COc1ccc(CCNCc2ccc(Br)cc2)cc1OC,.,-,-,?,-,21µM
S=C(NCCc1ccccc1)N1Cc2cc(-c3ccccc3)ccc2-n2nncc2C1,.,-,.,?,.,?
CCNC(=O)[C@H]1O[C@@H](n2cnc3c(N)ncnc32)[C@H](O)[C@H]1O,-,.,.,.,.,.
O=C1NCN(c2ccccc2)C12CCN(C(c1nnnn1-c1ccc3c(c1)OCCO3)C1CC1)CC2 (stereo not given),.,-,.,13µM,.,23µM
CCCCCCCCCc1ccc(OCCOCCO)cc1,.,.,.,3µM,.,3µM
C[C@H]1C=CC(=O)O[C@H]1c1ccccc1,-,-105,.,?,-,?
[N-]=[N+]=[N-],-,.,.,.,.,.
COc1ccccc1Cc1c(-c2ccc(F)cc2)nc2cc(C)c(Br)c(C)n12,.,-,.,23µM,.,?
CCCN1CCC[C@@H]2Cc3n[nH]cc3C[C@H]21,-,.,.,.,.,.
CN1C(=O)CN=C(c2ccc[nH]2)c2cc(Cl)ccc21 (tested in a mixture with another compound),.,-,.,1.3µM,.,1.6µM

# Screening results: PubChem, National Center for Advancing Translational Sciences (NCATS)
